Test results published in PubChem BioAssay AID1159580 (chemical genetic matrix, 2015).
About 2,000 (36%) of roughly 5,500 compounds were called active. Roughly 18% stayed inconclusive and do not appear here. Rule as the data show it: active = normalized growth mostly below about 0.91 (no sharp cut-off); inconclusive = no clear call, values can overlap the other calls; inactive = mostly above about 0.92. Some of the results follow.

Assay: chemical genetic growth profiling, strain panel (AID 1159580);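 also: tested at 20 µM; growth read once vehicle control cultures reached saturation at 30 °C; 1 = growth at the plate median or of vehicle wells; lower values mean less growth of the strain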
Settings: S. cerevisiae deletion strains, growth OD
[1] = locus YAL013W, strain DEP1, stronger effect = lower value
[2] = locus YAL040C, strain CLN3, stronger effect = lower value
[3] = locus YCL061C, strain MRC1 (second series), stronger effect = lower value
[4] = locus YDR363W, strain ESC2, stronger effect = lower value
[5] = locus YER002W, strain NOP16, stronger effect = lower value
[6] = locus YGR078C, strain PAC10, stronger effect = lower value
[7] = locus YMR307W, strain GAS1, stronger effect = lower value
[8] = locus YNL175C, strain NOP13, stronger effect = lower value
[9] = locus YNL197C, strain WHI3, stronger effect = lower value
[10] = locus YNL224C, strain SQS1, stronger effect = lower value
[11] = locus YOR083W, strain WHI5 (second series), stronger effect = lower value
[12] = locus YPL241C, strain CIN2, stronger effect = lower value

Measured: normalized growth

CC(COc1ccc(/C=C/c2ccccc2)cc1)[N+](C)(C)C (stereo not given)
inactive: [1] 0.942 | [2] 1.02 | [3] 0.982 | [4] 0.914 | [5] 0.989 | [6] 0.99 | locus YMR263W, strain SAP30, stronger effect = lower value 1.01 | [7] 0.994 | locus YNL128W, strain TEP1, stronger effect = lower value 1.03 | [8] 0.999 | [9] 0.996 | [12] 0.98
active: locus YDR150W, strain NUM1, stronger effect = lower value 0.926 | locus YJR075W, strain HOC1, stronger effect = lower value 0.878 | [10] 1.12 [resistant] | [11] 0.816

Cc1cccc(/C=C/c2ccccc2)n1
inactive: [1] 1 | [2] 0.984 | [3] 1.01 | [4] 1.04 | [5] 0.975 | [6] 1.01 | [7] 0.995 | locus YNL153C, strain GIM3, stronger effect = lower value 0.93 | [8] 0.963 | [9] 0.986 | [10] 0.989 | [11] 0.923 | [12] 1.02

OC(COc1ccc(F)cc1)(c1ccccc1)c1ccccc1
inactive: locus YAR019C, strain CDC15, stronger effect = lower value 0.955 | locus YBL105C, strain PKC1, stronger effect = lower value 0.953 | locus YBR135W, strain CKS1, stronger effect = lower value 0.965 | locus YBR136W, strain MEC1, stronger effect = lower value 0.968 | locus YBR160W, strain CDC28, stronger effect = lower value 0.951 | locus YDL017W, strain CDC7, stronger effect = lower value 0.955 | locus YDL028C, strain MPS1, stronger effect = lower value 0.977 | locus YDL101C, strain DUN1, stronger effect = lower value 0.939 | locus YDL108W, strain KIN28, stronger effect = lower value 0.982 | locus YDL132W, strain cdc53, stronger effect = lower value 0.955 | locus YDL214C, strain PRR2, stronger effect = lower value 0.964 | locus YDR052C, strain DBF4, stronger effect = lower value 0.965 | locus YDR054C, strain cdc34, stronger effect = lower value 0.949 | locus YDR226W, strain ADK1, stronger effect = lower value 0.955 | locus YDR477W, strain SNF1, stronger effect = lower value 0.985 | locus YER123W, strain YCK3, stronger effect = lower value 0.969 | locus YER133W, strain GLC7, stronger effect = lower value 0.993 | locus YFL009W, strain cdc4, stronger effect = lower value 0.954 | locus YFL029C, strain CAK1, stronger effect = lower value 0.957 | locus YFR003C, strain YPI1, stronger effect = lower value 0.961 | locus YFR019W, strain FAB1, stronger effect = lower value 0.974 | locus YFR028C, strain CDC14, stronger effect = lower value 0.964 | locus YGR040W, strain KSS1, stronger effect = lower value 0.998 | locus YGR052W, strain FMP48, stronger effect = lower value 1.1 | locus YGR092W, strain DBF2, stronger effect = lower value 0.939 | locus YHR030C, strain SLT2, stronger effect = lower value 1.14 | locus YHR079C, strain IRE1, stronger effect = lower value 1.09 | locus YHR082C, strain KSP1, stronger effect = lower value 1.1 | locus YHR205W, strain SCH9, stronger effect = lower value 0.977 | locus YIL147C, strain SLN1, stronger effect = lower value 0.966 | locus YJL095W, strain BCK1, stronger effect = lower value 1.1 | locus YJL128C, strain PBS2, stronger effect = lower value 0.913 | locus YJL157C, strain FAR1, stronger effect = lower value 0.968 | locus YJR016C, strain ILV3, stronger effect = lower value 0.959 | locus YJR066W, strain TOR1 (second series), stronger effect = lower value 1.01 | locus YJR066W, strain TOR1, stronger effect = lower value 1.15 | locus YKL048C, strain ELM1, stronger effect = lower value 0.95 | locus YKL067W, strain YNK1, stronger effect = lower value 0.961 | locus YKL101W, strain HSL1, stronger effect = lower value 0.962 | locus YKL193C, strain SDS22, stronger effect = lower value 0.959 | locus YKL203C, strain TOR2, stronger effect = lower value 1.07 | locus YLR113W, strain HOG1, stronger effect = lower value 0.971 | locus YLR133W, strain CKI1, stronger effect = lower value 0.955 | locus YLR403W, strain SFP1, stronger effect = lower value 0.983 | locus YML070W, strain DAK1, stronger effect = lower value 0.973 | locus YMR001C, strain CDC5, stronger effect = lower value 0.954 | locus YMR205C, strain PFK2 (second series), stronger effect = lower value 0.968 | locus YMR277W, strain FCP1, stronger effect = lower value 0.961 | locus YNL006W, strain LST8, stronger effect = lower value 0.97 | locus YNL020C, strain ARK1, stronger effect = lower value 0.959 | locus YNL161W, strain CBK1, stronger effect = lower value 0.958 | locus YNL183C, strain NPR1, stronger effect = lower value 1.12 | locus YNL207W, strain RIO2, stronger effect = lower value 0.971 | locus YNL222W, strain SSU72, stronger effect = lower value 0.962 | locus YNL307C, strain MCK1 (second series), stronger effect = lower value 0.961 | locus YOL078W, strain AVO1, stronger effect = lower value 0.967 | locus YOL136C, strain PFK27, stronger effect = lower value 0.98 | locus YOR061W, strain CKA2, stronger effect = lower value 0.969 | locus YOR119C, strain RIO1, stronger effect = lower value 1.02 | locus YOR231W, strain MKK1, stronger effect = lower value 1.06 | locus YOR329C, strain SCD5, stronger effect = lower value 0.956 | locus YPL031C, strain PHO85, stronger effect = lower value 0.985 | locus YPL153C, strain RAD53, stronger effect = lower value 1 | locus YPL204W, strain HRR25, stronger effect = lower value 0.991 | locus YPL209C, strain IPL1, stronger effect = lower value 0.956 | locus YPL256C, strain CLN2, stronger effect = lower value 1.02 | locus YPR025C, strain CCL1, stronger effect = lower value 0.954 | locus YPR106W, strain ISR1, stronger effect = lower value 0.954 | locus YPR111W, strain DBF20, stronger effect = lower value 0.949 | strain NNK1, stronger effect = lower value 0.956 | strain TSCII, stronger effect = lower value 0.957
